Measured values as given in PubChem BioAssay (Tox21).
Several values for one entry are separate records, joined by “and”; a condition that tells them apart may be missing. Identical values can stand only once. A structure can be active in one record and inactive in another. Activity calls are given as the source filed them. Where a call stands in place of a potency, no number is given. Calls follow the shape of the dose curve; as a rule, active = well fitted activation curve with a large enough effect in the repeat runs; inconclusive = weak or mixed curves; inactive = flat fitted curve, though single readings scatter.

experiment: A CellTox Green Cytotoxicity Assay to monitor cytotoxicity in HepG2 cells - 0 hour (AID 1224882); conditions: CellTox Green fluorescence; series mostly up to 76.8 µM; cytotoxicity: at the top concentration; also: nearly all actives have a fitted effect of over 35% in size
Text: National Center for Advancing Translational Sciences [NCATS]
NIH Chemical Genomics Center [NCGC]
U.S. Environmental Protection Agency [EPA]
National Institutes of Environmental Health Sciences [NIEHS]
National Toxicology Program [NTP]
Cell-based models are critical for drug discovery. Determining the natural cytotoxic effects resulting from test compounds is an essential research activity. A CellTox Green Cytotoxicity Assay to monitor cytotoxicity in real time of continues cell culture during 40 hours of the compound treatment was used to screen Tox21 10K library compounds in HepG2 cells. CellTox Green Cytotoxicity Assay is a nonlytic, homogeneous, biofluorescent method to measure cytotoxicity in cell culture after experimental manipulation. The assay system uses a proprietary asymmetric cyanine dye that is excluded from viable cells but preferentially stains the dead cell's DNA. […] Viable cells produce no appreciable increases in fluorescence. Therefore, the fluorescence signal produced by the binding interaction with dead cell DNA is proportional to cytotoxicity.
The mixture of HepG2 cell suspension and reagents were dispensed at 600cells/6 ul/well in 1536-well tissue culture treated black solid bottom plates using a Multidrop dispenser. After the assay plates were incubated at a 37 C/5% CO2 incubator for 5 hours, 23 nL of compounds dissolved in DMSO, positive and negative controls was transferred to the assay plate by a pintool work station. The plates were incubated at 37 C for 40 hours. The fluorescence intensity were measured at 0h, 8h, 16h, 24h, 32h and 40h time points using ViewLux plate reader during compound treatment.
Potency is read from the fitted curve at half-maximal effect.

Row | Compound | Potency | cytotoxicity
1 | CCCCCCCCCCC=CC1CC(=O)OC1=O (stereo not given) | inactive | 
2 | CCC(C)C=O (stereo not given) | inactive | 
3 | CCCCC/C=C\C/C=C\CCCCCCCC(=O)OC | inactive | 
4 | O=[N+]([O-])c1cc(N(CCO)CCO)ccc1NCCO | inactive | 
5 | O=Nc1ccc(O)cc1 | inactive | 
6 | NC(=O)NNc1ccccc1 | inactive | 
7 | O=C1CCCCC1 | inactive | 
8 | OCC#CCO | inactive | 
9 | CC(C)n1c(/C=C/[C@@H](O)C[C@@H](O)CC(=O)O)c(-c2ccc(F)cc2)c2ccccc21 | inactive | 
10 | C=C1C2CCC(C2)C1(C)C (stereo not given) | inactive | 
11 | CCCCOCCO | inactive | 
12 | C=C(C)C(=O)OCC(CC)(COC(=O)C(=C)C)COC(=O)C(=C)C | inactive and 42.9 µM (active) | 
13 | CC1Cc2ccccc2N1NC(=O)c1ccc(Cl)c(S(N)(=O)=O)c1 (stereo not given) | inactive | 
14 | O=S(=O)(Oc1ccc(Cl)cc1Cl)c1ccccc1 | inactive | 
15 | CC1CC(OC(=O)c2ccccc2O)CC(C)(C)C1 (stereo not given) | inactive | 
16 | C/C=C(C)/C=C/C=C(C)C | inactive | 
17 | C=C1CC[C@H](O)CC1=C/C=C1\CCC[C@]2(C)[C@@H]([C@H](C)/C=C/[C@H](C)C(C)C)CC[C@@H]12 | inactive | 
18 | Cc1cc(O)c2c(c1)C(=O)c1cc(O)cc(O)c1C2=O | inactive | 
19 | CC(=O)CCc1ccccc1 | inactive | 
20 | CC(C)(C)C1CCC(O)CC1 (stereo not given) | inactive | 

Row | Compound | Potency | cytotoxicity
21 | NS(=O)(=O)c1cc2c(cc1Cl)NC=NS2(=O)=O | inactive | 
22 | S=c1nc[nH]c2nc[nH]c12 | inactive | 
23 | Cc1cc(NS(=O)(=O)c2ccc(N)cc2)no1 | inactive | 
24 | Oc1ccc2ccccc2c1 | inactive | 
25 | Cc1cc(=O)[nH]c(C(C)C)n1 | inactive | 
26 | C=C(C#N)C(=O)OCC | inactive | 
27 | COC(=O)c1ccccc1O | inactive | 
28 | CCCCCCOC(C)=O | inactive | 
29 | Cc1ccc(C)c(C)c1 | inactive | 
30 | CC(C)(N=C=O)c1cccc(C(C)(C)N=C=O)c1 | inactive | 
31 | CC1=CC[C@H]2C[C@@H]1C2(C)C | inactive | 
32 | O=[N+]([O-])C(CO)(CO)CO | inactive | 
33 | O=C(O)c1ccc([N+](=O)[O-])cc1 | inactive | 
34 | CCCCCCCCCCCCOCC1CO1 (stereo not given) | inactive | 
35 | CC1COc2ccccc2N1C(=O)C(Cl)Cl (stereo not given) | inactive | 
36 | Cn1c([N+](=O)[O-])cnc1COC(N)=O | inactive | 
37 | Cc1cc(O)cc(C)c1Cl | inactive | 
38 | CC1(C)CC(N=C=O)CC(C)(CN=C=O)C1 (stereo not given) | inactive | 
39 | O=C(O)c1cc(-c2ccccc2)nc2ccccc12 | inactive | 
40 | CN(C)c1cccc(O)c1 |  | 1.47% (inactive)
